Hits are enriched below; roughly 5.4% of the tested compounds scored in any of these assays.
Mdm2-MdmX inh: inhibitors of human Mdm2/MdmX interaction | SaOS-2 split-luciferase Mdm2/MdmX complementation, luminescence | AID 485346 | O15151+Q00987 | inhibition, % at 8 µM | 330,000 compounds, 3% hits;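 active = inhibition of at least 50% at 8 µM in the primary screen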
Target sequence (O15151 whole entry, looked up): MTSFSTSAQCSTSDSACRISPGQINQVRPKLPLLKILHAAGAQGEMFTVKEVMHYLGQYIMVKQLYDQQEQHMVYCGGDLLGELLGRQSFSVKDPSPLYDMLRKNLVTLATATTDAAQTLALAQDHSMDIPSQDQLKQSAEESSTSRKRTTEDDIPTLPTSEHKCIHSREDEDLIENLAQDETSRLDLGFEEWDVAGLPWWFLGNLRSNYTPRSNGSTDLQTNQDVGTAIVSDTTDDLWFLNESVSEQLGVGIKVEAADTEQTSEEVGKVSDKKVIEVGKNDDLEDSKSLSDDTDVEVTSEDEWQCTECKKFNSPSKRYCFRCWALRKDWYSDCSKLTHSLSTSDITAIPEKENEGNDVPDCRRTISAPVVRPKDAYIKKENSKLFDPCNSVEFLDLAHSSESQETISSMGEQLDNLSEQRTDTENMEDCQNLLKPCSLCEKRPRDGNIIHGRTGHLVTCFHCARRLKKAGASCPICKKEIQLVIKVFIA
Target sequence (Q00987 whole entry, looked up): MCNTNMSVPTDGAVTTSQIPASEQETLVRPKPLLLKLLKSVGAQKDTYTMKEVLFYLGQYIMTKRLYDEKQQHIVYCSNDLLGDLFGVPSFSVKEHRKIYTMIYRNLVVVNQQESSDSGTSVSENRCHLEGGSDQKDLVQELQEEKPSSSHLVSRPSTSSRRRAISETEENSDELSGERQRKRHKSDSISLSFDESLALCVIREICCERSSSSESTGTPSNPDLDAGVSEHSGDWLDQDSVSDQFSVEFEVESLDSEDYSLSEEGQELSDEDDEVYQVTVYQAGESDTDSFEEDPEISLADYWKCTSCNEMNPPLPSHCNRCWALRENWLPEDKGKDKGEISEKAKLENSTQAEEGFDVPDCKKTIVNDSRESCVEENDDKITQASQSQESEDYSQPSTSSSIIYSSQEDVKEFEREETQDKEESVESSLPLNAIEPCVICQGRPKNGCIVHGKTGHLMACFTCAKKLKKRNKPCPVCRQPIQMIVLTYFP
Beta cell apopt: blocks beta cell apoptosis. INS-1E cytokine-induced death, ATP luminescence, 48 h; percent of positive-control rescue, neutral wells zero. protection from apoptosis, % (test concentration not listed). 300,000 compounds, 0.8% hits. AID 435005;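 active = Every replicate reaches about 75%, or at least half do and their mean reaches it too, limit read from the data; inconclusive = At least half of replicates reach the limit but their mean does not; inactive = Under half of replicates reach the limit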;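 note: 0% = cytokine-treated negative control wells and 100% = positive control rescue; higher means more ATP so stronger rescue from cytokine killing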
CSC inhib: blocks cancer stem cells. cancer stem cell-like cells viability, luminescence. inhibition, % at 7.5 µM. 300,000 compounds, 1.1% hits. AID 2717; in the data active = inhibition above about 75%; inconclusive = no clear call, values can overlap the other calls; tested in HMLE shEcad cells
SKKanGAS inh: inhibitors of SKKanGAS S. pyogenes growth in kanamycin (SK-promoter or general growth effect); BacTiter-Glo, 6 h; inhibition, % at 7.5 µM; 300,000 compounds, 1.3% hits;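 active = mean replicate score, as percent of positive control median, at least 50; inconclusive = mean below 50 but one replicate at or above 50; inactive = mean and every replicate below 50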;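 note: strain carries kanamycin resistance gene driven by streptokinase promoter and grows in 40 µg/ml kanamycin; loss of luminescence reflects streptokinase promoter inhibition or plain growth inhibition; 0% = median of DMSO wells and 100% = positive control at its reference dose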
MPTP inh: blocks calcium-induced mitochondrial swelling; isolated mouse mitochondria, Ca2+ swelling absorbance, 30 min; inhibition, % at 10 µM; 360,000 compounds, 1.4% hits; AID 602449;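 active = inhibition of 50% or more, scaled per plate between neutral and stimulator controls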;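 note: 0% = DMSO wells given calcium and 100% = 1 mM EGTA wells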
Calb FLC: C. albicans growth modulation with fluconazole; C. albicans CaCi-2 (fluconazole-resistant clinical isolate) + fluconazole, Alamar Blue growth, 48 h; growth inhibition, % (no concentration beside the values); 300,000 compounds, 0.57% hits; AID 1979;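 active = growth inhibition above about 58% in most replicates, limit read from the data, passing the limit was not always enough; inconclusive = exactly half the replicates above a set limit; inactive = most replicates below a set limit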;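 note: all wells also contain fluconazole at 8 µg/ml as a sub-toxic cotreatment; 0% = median of DMSO wells and 100% = median of geldanamycin control wells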
Rh123 counter: Rhodamine 123 counter-screen of mitochondrial pore hits. shares compounds with MPTP inh. isolated mitochondria, membrane potential, Rhodamine 123 fluorescence. inhibition, % at 10 µM. 5,000 compounds, 78% hits. AID 624504; in the data active = inhibition above about 22%;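 note: 0% = DMSO vehicle and 100% = positive control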
MPTP swell DR: dose response confirmation of mitochondrial permeability transition pore inhibitors. shares compounds with MPTP inh. isolated mitochondria swelling, absorbance. IC50, µM. 780 compounds, 58% hits. AID 651561; in the data active = IC50 below about 20 µM
MPTP cs DR: active in counter-screen for permeability transition pore inhibitors; shares compounds with MPTP inh; isolated mitochondria counterscreen, fluorescence read-out; IC50, µM; 780 compounds, 49% hits; in the data active = IC50 below about 80 µM
* marks the source's active call; other numbers are inactive results; i = inactive; ? = inconclusive; . = no result given.

SMILES	Mdm2-MdmX inh	Beta cell apopt	CSC inhib	SKKanGAS inh	MPTP inh	Calb FLC	Rh123 counter	others
Cc1nc(NC(C)c2ccccc2)c2oc3ccccc3c2n1 (configuration not stated)	18.2	36.5	-1.8	-1.7	64.3*	-0.1	96.1*
CC(C)(C=O)C1=CC(=O)c2ccccc2C1=O	.	-4.9	56.9	.	99.7*	.	0.9
Cc1ccc(C(=O)N/C(=C\c2ccc(-c3ccccc3[N+](=O)[O-])o2)C(=O)NCCCN(C)C)cc1	25.3	3.6	-11.4	0.8	0.5	11.3	.
N#C/C(=C\c1ccc(O)c(O)c1)S(=O)(=O)c1ccccc1	-7.3	-0.3	8.2	14.8	89.9*	-0.3	70.4*
O=C(Nc1cc(F)ccc1F)N1CCN(c2ccnc3cc(Cl)ccc23)CC1	22.7	12.2	0.5	-3.1	58.6*	0.3	36.0*
Cc1ccccc1N(C(=O)c1snc(C(N)=O)c1N)C(C(=O)NCc1ccccc1)c1ccc(O)cc1 (configuration not stated)	-23.8	6.5	4.4	0.6	1.3	-7.8	.
CCOC(=O)C1CCCN(C(=O)c2cc(C(C)(C)C)nn2C)CC1 (configuration not stated)	.	.	.	.	-0.8	.	.
O=C(NC(=S)Nc1nc(-c2ccccc2)cs1)c1cccnc1	17.1	3.3	14.5	-0.6	1.9	-4.1	.
CCSc1nc2sc3c(c2c(=O)n1C1CCCCC1)CCN(C)C3	.	.	.	.	50.1*	.	29.8*
CC(=O)c1ccc(OCc2ccc(C(=O)c3ccccc3)cc2)cc1	-10.8	51.3	11.3	7.0	93.8*	0.0	94.2*
O=C1C(Cl)=C(Nc2ccccc2O)C(=O)N1CCc1ccccc1	-17.8	-0.2	1.8	-2.9	61.1*	10.1	59.9*
CC(C)(C)C(=O)Nc1c(Cl)cccc1OC(F)(F)F	-0.1	-5.0	-9.3	-8.7	-1.6	3.6	.
COc1ccc(C2=NN(C(=O)COc3ncnc4ccccc34)C(c3ccco3)C2)cc1 (configuration not stated)	35.0	0.3	-0.6	4.1	-2.4	-19.8	.
O=C(Nc1ccccc1)Nc1nnc(/C=C/c2ccccc2Cl)s1	10.9	2.6	8.9	-3.0	86.0*	8.0	43.0*
COc1ccc([N+](=O)[O-])cc1NS(=O)(=O)c1ccccc1	-27.4	-2.8	-2.7	4.6	0.4	1.8	.
COC(=O)/C(=C\Nc1cccc(Cl)c1C)c1ncc(C(F)(F)F)cc1Cl	29.0	6.8	-3.1	-4.9	75.0*	3.4	8.4	MPTP swell DR=19.4*;MPTP cs DR=>80
O=[N+]([O-])c1ccc(NN=Cc2cccc([N+](=O)[O-])c2)cc1	.	.	.	.	92.1*	.	65.3*
N#C/C(=C(/O)CN1CCCCC1)c1nc(-c2ccc(Cl)cc2)cs1	-11.7	-3.6	-0.5	-8.2	1.1	3.7	.
CCn1c(=O)c2ccccc2n2c(SCC(=O)N3CCCc4ccccc43)nnc12	24.1	-15.3	2.1	.	54.4*	13.1	2.9	MPTP swell DR=>100;MPTP cs DR=>80
Cc1ccc(C(=O)Nc2cccc(C(F)(F)F)c2)cc1NC(=O)c1[nH]cnc1C(N)=O	5.6	-1.2	-22.9	.	-0.4	.	.
O=C(Nc1ncc([N+](=O)[O-])s1)c1cccc([N+](=O)[O-])c1	27.8	54.9	54.5	0.5	56.3*	13.2	78.8*
CC(=O)c1c(C)[nH]c(C(=O)OCC(=O)Nc2cc(Cl)ccc2[N+](=O)[O-])c1C	31.3	39.6	3.1	-8.0	94.5*	8.7	82.2*
Cc1nc([N+](=O)[O-])c(Br)n1CC(=O)c1ccc(F)cc1	.	.	.	.	1.0	.	.
Cc1ccc(S(=O)(=O)c2cc3ccccc3oc2=O)cc1	-6.4	-13.5	2.0	3.6	1.7	?	.
C[C@H](N)c1nnc(SCc2c(Cl)cccc2Cl)o1	-0.3	-0.7	4.1	-2.6	0.6	3.6	.
SMILES	Mdm2-MdmX inh	Beta cell apopt	CSC inhib	SKKanGAS inh	MPTP inh	Calb FLC	Rh123 counter	others
Cc1ccccc1Cn1c(C)nc2ccccc21	12.2	.	3.4	3.5	101.2*	11.7	89.0*
O=C(Nc1nnc(-c2ccncc2)o1)c1ccccc1	8.4	2.7	11.6	-6.7	-2.8	3.2	.
CCc1ccccc1N(C(C)=O)c1nc(CCl)cs1	9.7	.	-8.6	-20.4	-0.1	10.8	.
CCOc1ccc(NCc2cccn2-c2nnc(N3CCC(C(=O)NCCCN4CCCCC4)CC3)s2)cc1	27.3	2.2	15.0	-1.7	-2.4	-6.4	.
CC(O)(c1ccncc1)c1nc(-c2cccc(C(F)(F)F)c2)cs1 (configuration not stated)	.	.	.	.	90.5*	.	96.2*
CCCCCCCC1CC(CSC(=N)N)OC1=O (configuration not stated)	7.8	-12.6	-11.4	0.7	97.3*	13.0	-4.8	MPTP swell DR=6.29*;MPTP cs DR=51.5*
CC1CCc2c(sc(NC(=O)c3cccn3C)c2C(N)=O)C1 (configuration not stated)	-40.6	-4.4	-5.7	.	-1.8	.	.
Nc1nc(=S)c2[nH]c(=S)[nH]c2[nH]1	.	.	.	.	-1.7	.	.
NC(=O)CC(NC(=O)Cc1cccc2ccccc12)c1ccc(NCCCN2CCCC2=O)c([N+](=O)[O-])c1 (configuration not stated)	22.1	-4.1	14.3	2.8	0.6	-0.8	.
COc1ccc(NC(=O)c2ccccc2NC(=O)c2ccccc2)cc1	3.2	0.3	-11.7	-0.6	0.7	0.9	.
CCCC[C@@H]1CNCCN1CCc1cccc2ccccc12	21.1	0.8	5.2	3.4	65.4*	-6.2	-9.6	MPTP swell DR=12.3*;MPTP cs DR=>80
O=C(Nc1ccc([N+](=O)[O-])cc1)NN1CCCCCC1	.	.	.	.	102.5*	.	86.7*
O=C(Nc1ccc(N2CCCC2)c(S(=O)(=O)Nc2cccc(C(F)(F)F)c2)c1)c1cccs1	14.9	0.8	14.9	52.1*	74.0*	0.7	50.2*
COC(=O)c1ccc(NC(=S)NCCc2ccccc2C)cc1	11.5	-6.6	-8.1	4.2	99.9*	4.7	82.6*
N#C/C(=C(/O)c1ccc(-c2cccc([N+](=O)[O-])c2)o1)c1nc2ccccc2s1	6.5	.	.	23.6	97.9*	?	68.6*
CN1c2ccccc2C(=O)NC1c1ccc([N+](=O)[O-])s1 (configuration not stated)	4.5	-4.3	-1.4	9.8	3.9	-5.5	.
O=C(NCc1cn(-c2ccccc2)nc1-c1ccccc1)c1ccc([N+](=O)[O-])cc1	6.6	6.4	13.5	1.9	53.4*	-9.4	62.8*
c1csc(-c2nc3c4ccccc4c4ccccc4c3[nH]2)c1	46.6	38.4	57.7	40.5	72.1*	21.6	47.8*
O=C(Cn1c(=O)oc2cc(S(=O)(=O)N3CCCC3)ccc21)Nc1ccccc1Br	2.1	-10.4	3.2	-2.5	7.3	-12.4	.

Bioassay records from PubChem BioAssay.
